According to PubChem BioAssay:
Activity calls are given as the source filed them. No rule for the calls is given here.

These compounds were tested against Pantothenate synthetase (Mycobacterium tuberculosis (strain ATCC 25618 / H37Rv)) (UniProt P9WIL5) (assay: Recombinant Mtb pantothenate synthetase (PanC) inhibitors, coupled enzyme, confirmatory (AID 375;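 also: 0% = full reaction with vehicle and 100% = no enzyme background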)). Details: coupled enzyme assay; at 10 µM, stronger effect = higher value.
Chain of Pantothenate synthetase (Mycobacterium tuberculosis (strain ATCC 25618 / H37Rv)) (P9WIL5 whole entry, looked up): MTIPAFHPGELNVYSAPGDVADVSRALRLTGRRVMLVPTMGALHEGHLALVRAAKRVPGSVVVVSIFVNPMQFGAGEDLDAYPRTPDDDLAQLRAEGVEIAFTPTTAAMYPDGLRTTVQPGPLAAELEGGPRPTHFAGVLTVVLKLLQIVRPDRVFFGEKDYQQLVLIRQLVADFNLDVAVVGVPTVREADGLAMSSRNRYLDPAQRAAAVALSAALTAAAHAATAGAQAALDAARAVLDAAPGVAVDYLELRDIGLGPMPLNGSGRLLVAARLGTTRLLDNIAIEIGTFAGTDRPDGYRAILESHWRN
In the case of `CCOC(=O)C1CCN(C(c2cc3cc(C)cc(C)c3[nH]c2=O)c2nnnn2C2CCCCC2)CC1` (stereo not given), the inhibition is reported as 0% (inactive). `C=CCn1c(=O)n(CCOC)c(=O)c2sc3ccccc3c21` was tested, and the inhibition was 0% (inactive). In the case of `CN(C)CCCNC(=O)CCC1CCCCC1`, the inhibition is reported as 6% (inactive). For `CC(=O)OCC(=O)[C@@]1(O)[C@H](C)C[C@H]2[C@@H]3CCC4=CC(=O)C=C[C@]4(C)[C@@]3(F)[C@@H](O)C[C@@]21C`, the inhibition was 4% (inactive). In the case of `CC(=O)NC(C)c1nc2ccccc2n1C(C)C` (stereo not given), the inhibition is reported as 6% (inactive). With `COc1ccccc1Nc1nc(N)nc(CN2CCN(c3ccccc3F)CC2)n1` the inhibition was 0% (inactive). For `CCOc1ccc(C(=O)Nc2cc(C)on2)cc1OCC`, the inhibition was 6% (inactive). `COCC(=O)N(C)c1nnc(-c2ccccn2)s1` was tested, and the inhibition was 2% (inactive). `CN(C)c1ccc(CNCCC2(O)CCOC(C)(C)C2)cc1` (stereo not given) was tested, and the inhibition was 2% (inactive). `Cc1ccc(NC(=O)CCC(=O)O)cc1F` was tested, and the inhibition was 0% (inactive). With `CCOc1ccccc1-n1nnnc1SCC(=O)Nc1cc2oc3ccccc3c2cc1OC` the inhibition was 0% (inactive). For `CCCCOc1ccccc1C1C(C(N)=O)=C(C)Nc2nnnn21` (stereo not given), the inhibition was 0% (inactive). With `COC(=O)C(NC(C)=O)(Nc1ccccn1)C(F)(F)F` (stereo not given) the inhibition was 1% (inactive). With `Cc1ccc2c(c1)N(CC(=O)N1CCCCC1c1cccnc1)C(=O)CO2` (stereo not given) the inhibition was 0% (inactive). For `CSc1ccccc1NC(=O)c1cnc2n(c1=O)CCS2`, the inhibition was 7% (inactive). With `CCc1cc(=O)n2[nH]c(C)c(-c3ccccc3OC)c2n1` the inhibition was 4% (inactive). `CC(=O)c1cc(-c2ccc(F)cc2)n(CCC(=O)Nc2cc(C)[nH]n2)c1C` was tested, and the inhibition was 4% (inactive). In the case of `O=C(CSc1ncnc2ccccc12)NCCCO`, the inhibition is reported as 0% (inactive). In the case of `Cc1cc(C)c(C#N)c(SCC(=O)Nc2ccc(S(=O)(=O)Nc3onc(C)c3C)cc2)n1`, the inhibition is reported as 0% (inactive). `CS(=O)(=O)N1CCCC(C(=O)NCc2ccccc2Cl)C1` (stereo not given) was tested, and the inhibition was 0% (inactive). In the case of `CCOC(=O)N1CCN(S(=O)(=O)c2cc(Cl)c(OC)cc2Cl)CC1`, the inhibition is reported as 0% (inactive). For `COc1cccc(N2CCN(c3ncnc4c3[nH]c3ccc(F)cc34)CC2C)c1` (stereo not given), the inhibition was 0% (inactive). For `CC(=O)NC(C)C(=O)OCc1ccc(Cl)cc1Cl` (stereo not given), the inhibition was 0% (inactive). `COc1ccccc1-c1cc(C(=O)Nc2cc(C)nn2-c2ccccc2)no1` was tested, and the inhibition was 6% (inactive). For `Cc1cc(C)c2ccc(N)nc2c1O`, the inhibition was 0% (inactive). In the case of `Cc1cc(C)n(CC(=O)O)n1`, the inhibition is reported as 0% (inactive). In the case of `COc1ccc(CNc2nc3nc(C)c(Cl)c(C)n3n2)cc1OC`, the inhibition is reported as 6% (inactive). For `CNC(=O)C1C2C=CC3(O2)C1C(=O)N(C1CC1)C3C(=O)NCc1ccc(OC)cc1` (stereo not given), the inhibition was 0% (inactive). In the case of `O=C(Cn1ccc2ccccc2c1=O)Nc1ccc2c(c1)OCO2`, the inhibition is reported as 6% (inactive). `COC(=O)CN(c1ccc(OC)cc1)S(=O)(=O)c1ccc(OC)c(OC)c1` was tested, and the inhibition was 0% (inactive). With `Cc1ccc(NC(=O)CSc2nnc(-c3ccc(S(=O)(=O)N4CCOCC4)cc3)n2C)cc1` the inhibition was 1% (inactive). For `N#CC(C(=O)NCCc1ccccc1)c1nc2ccccc2nc1N1CCOCC1` (stereo not given), the inhibition was 0% (inactive). `COCCCNC(=O)CCc1nc(-c2ccccc2Cl)no1` was tested, and the inhibition was 0% (inactive). For `COc1ccc(CNc2nc(NCc3ccc(OC)cc3)n(S(C)(=O)=O)n2)cc1`, the inhibition was 0% (inactive). For `CCCn1c(=O)c(C(=O)NCc2ccccn2)c(O)c2ccccc21`, the inhibition was 0% (inactive). In the case of `CCOC(=O)C1(C(=O)OCC)C(c2ccccc2)CC(O)N1C(C)=O` (stereo not given), the inhibition is reported as 0% (inactive). In the case of `CCn1nnc(NC(=O)c2ccccc2Br)n1`, the inhibition is reported as 0% (inactive). In the case of `Cc1ccc2oc(=O)c3cnn(CC(=O)N4CCCCC4C)c3c2c1` (stereo not given), the inhibition is reported as 0% (inactive). With `CCOC(=O)C1CCN(c2c(NCCCN(CC)c3ccccc3)c(=O)c2=O)CC1` the inhibition was 0% (inactive). In the case of `CCCOc1ccccc1NC(=O)c1ccc(N)cc1`, the inhibition is reported as 3% (inactive).
